{
  "source": "PubChem BioAssay (Tox21)",
  "note": "Values without a mark were called inactive. Calls of active or inactive are those of the source. Unless noted, the call rests on the fitted dose curve. On the % scale 0 is the no-effect control and ±100 the full control effect; potency means the concentration at half of the fitted maximal effect.",
  "data": [
    {"molecular_target": "KiSS-1 receptor (Homo sapiens) (UniProt Q969F8)", "sequence (Q969F8 whole entry, looked up)": "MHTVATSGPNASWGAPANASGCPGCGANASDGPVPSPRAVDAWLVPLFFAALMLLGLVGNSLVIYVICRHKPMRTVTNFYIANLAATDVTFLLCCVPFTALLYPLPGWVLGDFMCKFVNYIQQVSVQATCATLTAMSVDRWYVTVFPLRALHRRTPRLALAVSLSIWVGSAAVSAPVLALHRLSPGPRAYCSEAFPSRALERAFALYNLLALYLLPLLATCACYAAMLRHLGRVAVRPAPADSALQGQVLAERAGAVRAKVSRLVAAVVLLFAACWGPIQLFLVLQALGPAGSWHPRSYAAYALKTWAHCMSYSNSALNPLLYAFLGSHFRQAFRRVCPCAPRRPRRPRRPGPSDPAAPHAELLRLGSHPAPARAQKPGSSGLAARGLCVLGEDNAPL", "assay": "Human kisspeptin (KISS1R) small molecule agonists, calcium flux assay in KISS1R-HEK293 cells (AID 1920064; active means well fitted activation curve with a large enough effect in the repeat runs)", "details": "KISS1R-HEK293, calcium flux fluorescence, agonist; series mostly up to 76.8 µM; activation: at the top concentration", "how_it_was_run": "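Calcium flux read-out: kinetic fluorescence at Ex/Em=480/540, 1 s intervals over 3 min, after pin-tool compound addition to dye-loaded KISS1R-HEK293 cells. Fifteen concentrations, triplicates.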", "values": [
      {"smiles": "S=C=NCCc1ccccc1", "activation": "1.93%"},
      {"smiles": "Clc1cc(Cl)c(-c2cc(Cl)c(Cl)cc2Cl)cc1Cl", "activation": "0.0667% [at 35.3 µM]"},
      {"smiles": "CC1=C2C[C@H]3[C@@H](CC=C4C[C@@H](O)CC[C@@]43C)[C@@H]2CC[C@]12O[C@@H]1C[C@H](C)CN[C@H]1[C@H]2C", "activation": "2.32% [at 35.3 µM]"},
      {"smiles": "Cc1nc2ccccc2c(=O)n1-c1ccccc1Cl", "activation": "2.63%"},
      {"smiles": "ClC1=C(Cl)[C@]2(Cl)[C@H]3[C@H]([C@@H]4C=C[C@H]3C4)[C@@]1(Cl)C2(Cl)Cl", "Potency": "inactive"},
      {"smiles": "CC(C)[C@@H](C(=O)O[C@@H](C#N)c1cccc(Oc2ccccc2)c1)c1ccc(Cl)cc1", "Potency": "inactive"},
      {"smiles": "O=C(Cl)c1ccc(Cl)cc1", "activation": "1.46%"},
      {"smiles": "CCCCOCN(C(=O)CCl)c1c(CC)cccc1CC", "activation": "2.25%"},
      {"smiles": "Nc1ccc([N+](=O)[O-])cc1Cl", "activation": "-1.52%"},
      {"smiles": "CCCCP(CCCC)CCCC", "activation": "-3.39%"},
      {"smiles": "CC(C)c1c(CN(C)C(C)Cc2ccccc2)n(C)n(-c2ccccc2)c1=O", "note": "(configuration not stated)", "activation": "0.598% [at 35.3 µM]"},
      {"smiles": "C[C@]12C/C(=C/O)C(=O)C[C@@H]1CC[C@@H]1[C@@H]2CC[C@@]2(C)[C@H]1CC[C@]2(C)O", "Potency": "inactive"},
      {"smiles": "ClC1=C(Cl)[C@]2(Cl)[C@H]3[C@H]([C@H]4C=C[C@H]3C4)[C@@]1(Cl)C2(Cl)Cl", "activation": "0.0092%"},
      {"smiles": "COC(=O)C(c1ccccc1)C1CCCCN1", "note": "(configuration not stated)", "activation": "2.87%"},
      {"smiles": "CN1C(=O)[C@@H](NC(=O)c2cc3ccccc3[nH]2)N=C(c2ccccc2)c2ccccc21", "activation": "-0.671% [at 35.3 µM]"},
      {"smiles": "CCO[C@H]1O[C@@H]2OC3(C)CC[C@H]4[C@H](C)CC[C@@H]([C@H]1C)[C@@]24OO3", "activation": "1.76% [at 35.3 µM]"},
      {"smiles": "O=NN(CCO)CCO", "activation": "1.72%"},
      {"smiles": "CCOC(=O)C(Cl)Cc1cc(-n2nc(C)n(C(F)F)c2=O)c(F)cc1Cl", "note": "(configuration not stated)", "activation": "1.49%"},
      {"smiles": "C[C@H]1O[C@@H](O[C@H]2[C@@H](O)C[C@H](O[C@H]3[C@@H](O)C[C@H](O[C@H]4CC[C@@]5(C)[C@H](CC[C@@H]6[C@@H]5CC[C@]5(C)[C@@H](C7=CC(=O)OC7)CC[C@]65O)C4)O[C@@H]3C)O[C@@H]2C)C[C@H](O)[C@@H]1O", "Potency": "inactive"},
      {"smiles": "[O-][Br+2]([O-])O", "activation": "-0.214% [at 35.3 µM]"},
      {"smiles": "C[C@@H]1C[C@@H]([C@H](O)CC2CC(=O)NC(=O)C2)C(=O)[C@@H](C)C1", "Potency": "inactive"},
      {"smiles": "Nc1c(Cl)c(F)nc(OCC(=O)O)c1Cl", "activation": "-2.44%"},
      {"smiles": "OC(Cc1ccccc1Cl)(Cn1[nH]cnc1=S)C1(Cl)CC1", "note": "(configuration not stated)", "activation": "0.942%"},
      {"smiles": "N#CC(C#N)=C(C#N)C#N", "activation": "4.45%"},
      {"smiles": "CC1COC(Cn2cncn2)(c2ccc(Oc3ccc(Cl)cc3)cc2Cl)O1", "note": "(configuration not stated)", "activation": "0.156%"},
      {"smiles": "COCC(C)N(C(=O)CCl)c1c(C)csc1C", "note": "(configuration not stated)", "activation": "-0.924%"},
      {"smiles": "N[C@@H](Cc1ccc(Oc2cc(I)c(O)c(I)c2)c(I)c1)C(=O)O", "activation": "-0.257% [at 35.3 µM]"},
      {"smiles": "CCOc1cc(Oc2ccc(C(F)(F)F)cc2Cl)ccc1[N+](=O)[O-]", "Potency": "inactive"},
      {"smiles": "CC(Cc1ccccc1)NCCn1cnc2c1c(=O)n(C)c(=O)n2C", "note": "(configuration not stated)", "activation": "-0.0838%"},
      {"smiles": "Cc1ccc([N+](=O)[O-])[c]2c1[O][Hg]2", "activation": "13.8% [at 35.3 µM]"},
      {"smiles": "CC1(C)C(C(=O)OC(C#N)c2cccc(Oc3ccccc3)c2)C1(C)C", "note": "(configuration not stated)", "Potency": "inactive"},
      {"smiles": "C=C(C)C(=O)[O][Sn]([CH2]CCC)([CH2]CCC)[CH2]CCC", "Potency": "11 µM (active)"},
      {"smiles": "CCCN(CC1CC1)c1c([N+](=O)[O-])cc(C(F)(F)F)cc1[N+](=O)[O-]", "activation": "1.94%"},
      {"smiles": "COc1ccc(Cc2nccc3cc(OC)c(OC)cc23)cc1OC", "activation": "1.64% [at 35.3 µM]"},
      {"smiles": "COC1=CC(=O)O[C@@H](/C=C/c2ccc3c(c2)OCO3)C1", "activation": "0.569%"},
      {"smiles": "Brc1ccc(Oc2ccc(Br)cc2Br)c(Br)c1", "activation": "-4.82%"},
      {"smiles": "CC(C)N1C(=O)N(c2ccccc2)CSC1=NC(C)(C)C", "activation": "3.32%"},
      {"smiles": "COC(=O)COc1ccc(Cl)cc1Cl", "activation": "0.858%"}
    ]},
    {"test_system": "not listed separately", "assay": "G protein-coupled receptor (GPCR) small molecule agonists, calcium flux assay: HEK293 wild type cell line counter screen (AID 1920065)", "details": "HEK293 WT calcium flux, fluorescence, agonist mode; series mostly up to 57.6 µM; activation: at the top concentration", "how_it_was_run": "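Agonist mode; 18 h seeding at 37 C, 1 h dye load at 37 C; compounds pinned from DMSO, ATP as positive control; kinetic fluorescence 480/540 nm, 3 min, 1 s reads; 15 concentrations, triplicate.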", "values": [
      {"smiles": "S=C=NCCc1ccccc1", "activation": "-1.02%"},
      {"smiles": "Clc1cc(Cl)c(-c2cc(Cl)c(Cl)cc2Cl)cc1Cl", "activation": "0.452% [at 26.5 µM]"},
      {"smiles": "CC1=C2C[C@H]3[C@@H](CC=C4C[C@@H](O)CC[C@@]43C)[C@@H]2CC[C@]12O[C@@H]1C[C@H](C)CN[C@H]1[C@H]2C", "activation": "0.649% [at 26.5 µM]"},
      {"smiles": "Cc1nc2ccccc2c(=O)n1-c1ccccc1Cl", "activation": "0.0383%"},
      {"smiles": "ClC1=C(Cl)[C@]2(Cl)[C@H]3[C@H]([C@@H]4C=C[C@H]3C4)[C@@]1(Cl)C2(Cl)Cl", "Potency": "inactive"},
      {"smiles": "CC(C)[C@@H](C(=O)O[C@@H](C#N)c1cccc(Oc2ccccc2)c1)c1ccc(Cl)cc1", "Potency": "inactive"},
      {"smiles": "O=C(Cl)c1ccc(Cl)cc1", "activation": "-0.876%"},
      {"smiles": "CCCCOCN(C(=O)CCl)c1c(CC)cccc1CC", "activation": "-0.326%"},
      {"smiles": "Nc1ccc([N+](=O)[O-])cc1Cl", "activation": "-0.352%"},
      {"smiles": "CCCCP(CCCC)CCCC", "activation": "0.482%"},
      {"smiles": "CC(C)c1c(CN(C)C(C)Cc2ccccc2)n(C)n(-c2ccccc2)c1=O", "note": "(configuration not stated)", "activation": "-0.286% [at 26.5 µM]"},
      {"smiles": "C[C@]12C/C(=C/O)C(=O)C[C@@H]1CC[C@@H]1[C@@H]2CC[C@@]2(C)[C@H]1CC[C@]2(C)O", "Potency": "inactive"},
      {"smiles": "ClC1=C(Cl)[C@]2(Cl)[C@H]3[C@H]([C@H]4C=C[C@H]3C4)[C@@]1(Cl)C2(Cl)Cl", "activation": "0.508%"},
      {"smiles": "COC(=O)C(c1ccccc1)C1CCCCN1", "note": "(configuration not stated)", "activation": "2.55%"},
      {"smiles": "CC(=O)[O-].CC(=O)[O-].O.O.[Cd+2]", "activation": "9.92%"},
      {"smiles": "CN1C(=O)[C@@H](NC(=O)c2cc3ccccc3[nH]2)N=C(c2ccccc2)c2ccccc21", "activation": "0.0051% [at 26.5 µM]"},
      {"smiles": "CCO[C@H]1O[C@@H]2OC3(C)CC[C@H]4[C@H](C)CC[C@@H]([C@H]1C)[C@@]24OO3", "activation": "-0.0183% [at 26.5 µM]"},
      {"smiles": "O=NN(CCO)CCO", "activation": "0.726%"},
      {"smiles": "CCOC(=O)C(Cl)Cc1cc(-n2nc(C)n(C(F)F)c2=O)c(F)cc1Cl", "note": "(configuration not stated)", "activation": "-2.39%"},
      {"smiles": "C[C@H]1O[C@@H](O[C@H]2[C@@H](O)C[C@H](O[C@H]3[C@@H](O)C[C@H](O[C@H]4CC[C@@]5(C)[C@H](CC[C@@H]6[C@@H]5CC[C@]5(C)[C@@H](C7=CC(=O)OC7)CC[C@]65O)C4)O[C@@H]3C)O[C@@H]2C)C[C@H](O)[C@@H]1O", "Potency": "inactive"},
      {"smiles": "[O-][Br+2]([O-])O", "activation": "-0.57% [at 26.5 µM]"},
      {"smiles": "C[C@@H]1C[C@@H]([C@H](O)CC2CC(=O)NC(=O)C2)C(=O)[C@@H](C)C1", "Potency": "inactive"},
      {"smiles": "Nc1c(Cl)c(F)nc(OCC(=O)O)c1Cl", "activation": "-0.666%"},
      {"smiles": "OC(Cc1ccccc1Cl)(Cn1[nH]cnc1=S)C1(Cl)CC1", "note": "(configuration not stated)", "activation": "0.381%"},
      {"smiles": "N#CC(C#N)=C(C#N)C#N", "activation": "-1.67%"},
      {"smiles": "CC1COC(Cn2cncn2)(c2ccc(Oc3ccc(Cl)cc3)cc2Cl)O1", "note": "(configuration not stated)", "activation": "-0.943%"},
      {"smiles": "COCC(C)N(C(=O)CCl)c1c(C)csc1C", "note": "(configuration not stated)", "activation": "0.11%"},
      {"smiles": "N[C@@H](Cc1ccc(Oc2cc(I)c(O)c(I)c2)c(I)c1)C(=O)O", "activation": "-0.21% [at 26.5 µM]"},
      {"smiles": "CCOc1cc(Oc2ccc(C(F)(F)F)cc2Cl)ccc1[N+](=O)[O-]", "Potency": "inactive"},
      {"smiles": "CC(Cc1ccccc1)NCCn1cnc2c1c(=O)n(C)c(=O)n2C", "note": "(configuration not stated)", "activation": "-0.0645%"},
      {"smiles": "Cc1ccc([N+](=O)[O-])[c]2c1[O][Hg]2", "activation": "1.05% [at 26.5 µM]"},
      {"smiles": "CC1(C)C(C(=O)OC(C#N)c2cccc(Oc3ccccc3)c2)C1(C)C", "note": "(configuration not stated)", "Potency": "inactive"},
      {"smiles": "C=C(C)C(=O)[O][Sn]([CH2]CCC)([CH2]CCC)[CH2]CCC", "Potency": "34.7 µM (active)"},
      {"smiles": "CCCN(CC1CC1)c1c([N+](=O)[O-])cc(C(F)(F)F)cc1[N+](=O)[O-]", "activation": "0.336%"},
      {"smiles": "COc1ccc(Cc2nccc3cc(OC)c(OC)cc23)cc1OC", "activation": "0.825% [at 26.5 µM]"},
      {"smiles": "COC1=CC(=O)O[C@@H](/C=C/c2ccc3c(c2)OCO3)C1", "activation": "-0.0228%"},
      {"smiles": "Brc1ccc(Oc2ccc(Br)cc2Br)c(Br)c1", "activation": "0.726%"},
      {"smiles": "CC(C)N1C(=O)N(c2ccccc2)CSC1=NC(C)(C)C", "activation": "-1.36%"},
      {"smiles": "COC(=O)COc1ccc(Cl)cc1Cl", "activation": "-0.621%"}
    ]}
  ]
}
